Experimental data taken from PubChem BioAssay (NCATS).
Records with an inconclusive call do not appear. Calls of active or inactive are those of the source. Calls come from the whole dose curve; as a rule, active = well fitted curve in the direction sought with a large enough effect; inconclusive = small, poorly fitted or top-dose-only effect, or another doubt; inactive = no such curve, though single readings can be large; an effect the other way counts as inactive or inconclusive.

Experiments:
[1] = target: Glutathione peroxidase 1 (Homo sapiens) (UniProt P07203); assay: Primary qHTS Assay for Inhibitors of Recombinant Selenoprotein Glutathione Peroxidase 1 (GPX1) (AID 1845191); note: nearly all actives have a fitted effect of over 65% in size; note: potency is the fitted concentration of half-maximal effect; for activity, negative = inhibition: % is set by controls: 0 for no effect and ±100 for the full control effect
Method in brief: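 GPX1 10 nM, GR 100 nM, GSH 1 mM, NADPH 0.5 mM, CHP 0.5 mM (final). 30-min cpd preincubation, RT. Ex340/Em450 read t=0, t=15 min.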

[2] = target: Phospholipid hydroperoxide glutathione peroxidase GPX4 (Homo sapiens) (UniProt P36969); assay: Primary qHTS Assay for Inhibitors of Recombinant Selenoprotein Glutathione Peroxidase 4 (GPX4) (AID 1845192); note: nearly all actives have a fitted effect of over 65% in size; note: potency is the fitted concentration of half-maximal effect; for activity change, negative = inhibition: series mostly up to about 50 µM; % is set by controls: 0 for no effect and ±100 for the full control effect
Method in brief: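 qHTS, GR-coupled: GPX4 200 nM + cpd 30 min RT → GSH 1 mM, NADPH 0.5 mM, GR 100 nM → CHP 0.5 mM start; fluor 340/450 at t0 and t15 min; no-enzyme wells as control.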

[3] = target: Luciferin 4-monooxygenase (Photinus pyralis) (UniProt P08659); assay: Primary firefly luciferase (FLuc) qHTS assay for identification of artifact compounds. (AID 1845220); note: nearly all actives have a fitted effect of over 60% in size;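 for activity change, negative = inhibition: series mostly up to about 54 µM; plate controls were DMSO vehicle for no effect and no enzyme for full effect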
Method in brief: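 In this counter-screen for luciferase artifacts, test compounds met substrate (10 uM each luciferin and ATP) before 10 nM enzyme started the reaction. Light output was measured 5 min later.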

[4] = Primary fluorescence-based thiol-reactive (MSTI) qHTS assay for identification of artifact compounds. (AID 1845221); note: nearly all actives have a fitted effect of over 65% in size; note: potency is the fitted concentration of half-maximal effect;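 for activity change, negative = thiol reactive: series mostly up to about 54 µM; thiol-reactive compounds lower the probe fluorescence signal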
Method in brief: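 Thiol-reactive compounds detected by quenching of 4 uM MSTI fluorescence (525/598 nm) after 1 h room-temperature dark incubation in PBS pH 7.4, 2% DMSO. qHTS titration; percent inhibition Hill-fitted against Acetyl-MSTI/MSTI controls.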

[5] = tested on: Nanoluciferase (engineered Oplophorus gracilirostris luciferase); assay: Primary Nanoluciferase (NLuc) qHTS assay for identification of artifact compounds. (AID 1845222);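 note: NLuc secreted into diluted conditioned medium of S16 cells; series mostly up to about 54 µM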
Method in brief: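 Using secreted nanoluciferase in S16 culture medium (0.22 um filtered, 1:55 dilution), compounds were preincubated 15 min at RT. Signal was generated with Nano-Glo reagent (1:100) over 5 min.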

[6] = Primary redox qHTS assay for identification of artifact compounds. (AID 1845223);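 note: 0% = DMSO and 100% = reference compound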
Method in brief: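 Redox-cycling detection via DTT (250 uM final) oxidation coupled to Amplex Red (25 uM)/HRP (250 mU/mL) in HBSS. 15 min preincubation plus 30 min after DTT, room temperature. Ex/Em 525/598 nm; 4-parameter Hill fit against DMSO and 10 uM DA3003.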

Sequence of Glutathione peroxidase 1 (Homo sapiens) (P07203 whole entry, looked up): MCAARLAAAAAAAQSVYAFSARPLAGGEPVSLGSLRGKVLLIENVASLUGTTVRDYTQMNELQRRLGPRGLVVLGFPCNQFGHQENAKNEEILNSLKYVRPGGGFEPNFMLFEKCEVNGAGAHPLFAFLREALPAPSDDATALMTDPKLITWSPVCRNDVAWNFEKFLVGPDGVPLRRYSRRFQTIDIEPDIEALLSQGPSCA
Sequence of Phospholipid hydroperoxide glutathione peroxidase GPX4 (Homo sapiens) (P36969 whole entry, looked up): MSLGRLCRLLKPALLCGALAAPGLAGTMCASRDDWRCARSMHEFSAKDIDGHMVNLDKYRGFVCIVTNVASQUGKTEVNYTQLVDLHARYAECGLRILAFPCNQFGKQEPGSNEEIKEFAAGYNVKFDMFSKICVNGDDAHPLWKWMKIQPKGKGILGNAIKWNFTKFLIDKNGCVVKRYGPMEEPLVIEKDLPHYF

COc1cc(C(=O)NC(=S)Nc2cccc(NC(=O)c3ccccc3)c2)cc(OC)c1OC
inactive: Potency [1] | Potency [2] | Potency [3] | Potency [4] | Potency [5] | Potency [6]

CC(=O)O[C@@H]1[C@@H](O)[C@H](O[C@@H]2[C@@H](O)[C@@H](O)[C@H](O[C@H]3[C@H](O[C@H]4[C@H](O[C@H]5CC[C@@]6(C)C(CC[C@]7(C)C6CC=C6[C@@H]8CC(C)(C)CC[C@]8(C(=O)O)CC[C@]67C)[C@]5(C)CO)O[C@H](CO)[C@@H](O)[C@@H]4O)OC[C@@H](O)[C@@H]3O)O[C@H]2C)OC[C@H]1O (stereo partly drawn)
inactive: Potency [1] | Potency [2] | activity change, negative = inhibition [3] -4.72% [at 11.6 µM] | activity change, negative = thiol reactive [4] 377% [at 11.5 µM] | activity, negative = inhibition [5] 1.48% [at 11.6 µM] | redox activity (% of DA3003) [6] 0.129% [at 11.5 µM]

COC(=O)C[C@H]1C(C)(C)[C@H](OC(=O)c2ccccc2)C2CC3=C4CC(=O)O[C@@H](c5ccoc5)[C@]4(C)CCC3[C@@]1(C)C2=O (stereo partly drawn)
inactive: Potency [1] | Potency [2] | Potency [3] | Potency [4] | Potency [5] | Potency [6]

CC(C)C(C)C(O)C1CC23CC(=O)C4(O)C(=C2CCC3C1C)C=CC1(O)CC(O)CCC14C (stereo not drawn)
inactive: Potency [1] | Potency [2] | Potency [3] | Potency [4] | Potency [5] | Potency [6]

COc1cc(O)c2c(c1)C1OC1C[C@H](O)[C@H](O)C(=O)/C=C\C[C@H](C)OC2=O (stereo partly drawn)
inactive: Potency [1] | Potency [2] | Potency [3] | Potency [4] | Potency [5] | Potency [6]

COc1ccc(CCO[C@@H]2O[C@H](CO[C@H]3OC[C@](O)(CO)[C@H]3O)[C@@H](OC(=O)/C=C/c3ccc(O)c(O)c3)[C@H](O[C@@H]3O[C@@H](C)[C@H](O)[C@@H](O)[C@H]3O)[C@H]2O)cc1OC
active: Potency [4] 1.58 µM
inactive: Potency [1] | Potency [2] | Potency [3] | Potency [5] | Potency [6]

CC(=O)O[C@H]1[C@@]2(O)C[C@H](C)[C@H](OC(=O)c3ccccc3)[C@@H]2[C@@H](OC(=O)CO)[C@]2(OC(C)=O)C[C@H]3C(=O)C(C)(C)C[C@@H]3[C@@]1(C)[C@H]2OC(C)=O
inactive: Potency [1] | Potency [2] | Potency [3] | Potency [4] | Potency [5] | Potency [6]

COc1cc(-n2cnc3cc(-c4ccc(Cl)cc4)sc3c2=O)ccc1OCCN1CCCC1
inactive: Potency [1] | Potency [2] | Potency [3] | Potency [4] | Potency [5] | Potency [6]

CC(C)(C)c1ccc(NC(=O)N2CCN(c3ncccc3Cl)CC2)cc1
inactive: Potency [1] | Potency [2] | Potency [3] | Potency [4] | Potency [5] | Potency [6]

C[C@@H]1CC[C@]2(C(=O)O)CC[C@]3(C)C(=CCC4[C@@]5(C)CC[C@H](O)[C@](C)(C(=O)O)C5CC[C@]43C)C2[C@]1(C)O (stereo partly drawn)
inactive: Potency [1] | Potency [2] | Potency [3] | Potency [4] | Potency [5] | Potency [6]

CC(C)C[C@@H]1NC(=O)[C@@H](Cc2ccccc2)NC(=O)C(CCCCCC(=O)C2CO2)NC(=O)[C@@H]2CCCCN2C1=O (stereo partly drawn)
inactive: Potency [1] | Potency [2] | Potency [3] | Potency [4] | Potency [5] | Potency [6]

COc1ccc(S(=O)(=O)Nc2cc(Cl)cc(Cl)c2OC)cc1N1CCNCC1
inactive: Potency [1] | Potency [2] | Potency [3] | Potency [4] | Potency [5] | Potency [6]

CCCCNc1ncc(-c2ccc(CN3CCOCC3)cn2)c(NC2CCC(O)CC2)n1 (stereo not drawn)
inactive: Potency [1] | Potency [2] | Potency [3] | Potency [4] | Potency [5] | Potency [6]

CC(=O)O[C@@H]1C[C@@]23C[C@@]24CC[C@H](O[C@@H]2OC[C@H](O)[C@H](O)[C@H]2O)C(C)(C)[C@@H]4CC[C@H]3[C@]2(C)[C@@H](O)C34O[C@H](C[C@@H](C)[C@@H]3[C@@]12C)[C@@H](C(C)(C)O)O4
inactive: Potency [1] | Potency [2] | Potency [3] | Potency [4] | Potency [5] | Potency [6]

CC1=CC2/C=C(\C)CCC(O)C/C=C/C(=O)OC23C(=O)NC(CC(C)C)C3C1C (stereo not drawn)
inactive: Potency [1] | Potency [2] | Potency [3] | Potency [4] | Potency [5] | Potency [6]

CC(C)CCNc1ncccc1C(=O)N1CCN(Cc2ccccc2)CC1
inactive: Potency [1] | Potency [2] | Potency [3] | Potency [4] | Potency [5] | Potency [6]

O=C(Nc1cccnn1)N1CCN(c2nccc(-c3ccc(F)c(F)c3)n2)CC1
inactive: Potency [1] | Potency [2] | Potency [3] | Potency [4] | Potency [5] | Potency [6]

CCCNCCc1ccc(NS(=O)(=O)c2ccc(OC(F)(F)F)cc2)cc1
inactive: Potency [1] | Potency [2] | Potency [3] | Potency [4] | Potency [5] | Potency [6]

Cc1c(C2=CCN(C(=O)N(C)C(C)C)CC2)nnn1-c1cccnc1F
inactive: Potency [1] | Potency [2] | Potency [3] | Potency [4] | Potency [5] | Potency [6]

C=C1C(=O)O[C@H]2C[C@@H](C)[C@@H]3CCC(=O)[C@@]3(C)C[C@H]12
inactive: Potency [1] | Potency [2] | Potency [3] | Potency [4] | Potency [5] | Potency [6]

CCOC(=O)C1=Cc2ccc(C(F)(F)C(F)(F)F)cc2N=C(N)C1
inactive: Potency [1] | Potency [2] | Potency [3] | Potency [4] | Potency [5] | Potency [6]

Cc1cc(F)ccc1-c1nc(NCCN=C(N)NC#N)nc2c1ccc(=O)n2-c1c(F)cccc1F
active: Potency [1] 20.2 µM | Potency [2] 22.7 µM
inactive: Potency [3] | Potency [4] | Potency [5] | Potency [6]

C=C1CC[C@H]2C(=C)CC[C@H]3C(=C)C(=O)O[C@@H]3[C@@H]12
inactive: Potency [1] | Potency [2] | Potency [3] | Potency [4] | Potency [5] | Potency [6]
